Reference: the supplement of paper PMC10646978
± gives the standard deviation.

Key:
Conditions in all cases: modulator concentration 10 µM
[1] = tested on: RAW-Dual (murine macrophage reporter line); assay: NF-kB reporter (SEAP) activity fold change vs agonist alone; higher = enhanced NF-kB activity
How it was run: (§1)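 Overnight stimulation with a PRR agonist followed pre-incubation for 1 hour at 37 °C with compound at 10 μM final. This was done in RAW-Dual murine macrophage reporter cells seeded at 50 000 per well in 384-well plates. NF-κB (SEAP, QUANTI-Blue absorbance at 620 nm) and IRF (Lucia luciferase, QUANTI-Luc luminescence) were read from the supernatant. Each reporter's fold change relative to the mean agonist-only control on the same plate was averaged over replicate plates.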

[2] = tested on: RAW-Dual (murine macrophage reporter line); assay: IRF reporter (Lucia luciferase) activity fold change vs agonist alone; higher = enhanced IRF activity
How it was run: as §1

[3] = tested on: RAW-Dual (murine macrophage reporter line); assay: viability score (confluency relative to resting cells, overnight) (fraction); higher = more viable, active = viable (0.7 or more)
How it was run: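 Overnight exposure to 10 μM final compound was carried out on RAW-Dual macrophages in 384-well plates. IncuCyte software generated two confluency masks over all wells imaged with IncuCyte. The viability score gives confluency in relation to resting cells. A compound met the cutoff if each mask exceeded 70% of resting cells.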

[4] = agonist: CpG ODN 1826 0.5 ug/mL

Structure (SMILES) | NF-kB reporter [1, 4] | NF-kB reporter ([1]; agonist: LPS 0.1 ug/mL) | NF-kB reporter ([1]; agonist: MPLA […]) | IRF reporter ([2]; agonist: 3'3'-cGAMP 10 ug/mL) | IRF reporter ([2]; agonist: LPS 0.1 ug/mL) | IRF reporter ([2]; agonist: MPLA […]) | viability score [3]
c1ccc(CCn2c(COc3ccccc3)nc3ccccc32)cc1 | 1.01 ± 0.16 | 0.987 ± 0.13 | 1.16 ± 0.16 | 1.21 ± 0.043 | 1.24 ± 0.16 | 1.34 ± 0.29 | 1.01 (active)
CC(=O)Nc1cc2nc3ccccc3nc2cc1NC(C)=O | 0.964 ± 0.11 | 1.05 ± 0.11 | 0.955 ± 0.041 | 1.09 ± 0.28 | 1.05 ± 0.092 | 0.988 ± 0.3 | 1 (active)
CCC(=O)c1c(O)cc(O)cc1O | 1.03 ± 0.083 | 1.1 ± 0.055 | 1.04 ± 0.055 | 0.922 ± 0.056 | 0.946 ± 0.081 | 0.84 ± 0.071 | 0.999 (active)
COC(=O)[C@H](c1ccccc1Cl)N1CCc2sccc2C1.O=S(=O)(O)O | 0.811 ± 0.21 | 0.993 ± 0.28 | 1.06 ± 0.12 | 1.11 ± 0.081 | 1.02 ± 0.29 | 0.955 ± 0.22 | 0.954 (active)
Cn1c(=O)cc(N2CCC[C@@H](N)C2)n(Cc2ccccc2C#N)c1=O | 1.19 ± 0.25 | 1.25 ± 0.28 | 2.23 ± 1.3 | 0.958 ± 0.031 | 1.3 ± 0.35 | 1.33 ± 0.26 | 0.99 (active)
N#C[C@@H]1C[C@@H]2C[C@@H]2N1C(=O)[C@@H](N)C12CC3CC(CC(O)(C3)C1)C2.O | 1.06 ± 0.083 | 0.968 ± 0.15 | 0.955 ± 0.024 | 0.956 ± 0.066 | 0.921 ± 0.068 | 0.871 ± 0.074 | 0.999 (active)
COc1ccc(Br)c(C(=O)N2CCOCC2CO)c1 (centres undefined) | 0.922 ± 0.049 | 0.963 ± 0.095 | 1.03 ± 0.071 | 0.997 ± 0.098 | 1.36 ± 0.26 | 1.52 ± 0.51 | 0.951 (active)
Cc1[nH]c(/C=C2\C(=O)Nc3ccccc32)c(C)c1CCC(=O)O | 0.716 ± 0.18 | 0.853 ± 0.11 | 0.812 ± 0.048 | 0.618 ± 0.021 | 0.956 ± 0.24 | 0.98 ± 0.18 | 0.993 (active)
COc1ccc(NC(=O)CN2C(=O)c3cccc4cccc(c34)C2=O)cc1 | 0.966 ± 0.059 | 0.998 ± 0.087 | 0.938 ± 0.063 | 0.939 ± 0.033 | 1.2 ± 0.11 | 1.1 ± 0.12 | 1 (active)
CC(C)NCC(O)c1ccc(NS(C)(=O)=O)cc1.Cl (centres undefined) | 0.99 ± 0.098 | 1.02 ± 0.057 | 1 ± 0.043 | 1.01 ± 0.056 | 0.978 ± 0.082 | 0.99 ± 0.09 | 1 (active)
O=C(CCC1CCCCC1)Nc1ccc(Br)cc1 | 1.02 ± 0.068 | 0.98 ± 0.074 | 1.07 ± 0.029 | 0.591 ± 0.029 | 0.922 ± 0.048 | 0.976 ± 0.096 | 0.986 (active)
COc1cc(C=NNC(=O)c2ccc(OC)c(OC)c2)ccc1O | 0.788 ± 0.32 | 0.838 ± 0.098 | 0.831 ± 0.066 | 0.83 ± 0.022 | 0.938 ± 0.15 | 1.15 ± 0.15 | 0.996 (active)
